Assay results from PubChem BioAssay.
A number with no mark means an inactive call. Active and inactive are the calls of the source. Rule as the data show it, unless noted: active = inhibition above about 30%; inactive = the rest.

Legend:
[1] = target: Nuclear receptor coactivator 3 (Homo sapiens) (UniProt Q9Y6Q9); test: NCOA3 GAL4-fusion reporter inhibition – cell-based, luminescence, quadruplicate, confirmation (AID 588792;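 active = mean inhibition over 43.08%, the solvent-only control mean plus 3 SD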;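 also: 0% = DMSO treated cells and 100% = gossypol at 36 µM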); settings: HEK293 GAL4-SRC3 luciferase reporter, at 3.6 µM, stronger effect = higher value
Sequence of Nuclear receptor coactivator 3 (Homo sapiens) (Q9Y6Q9 whole entry, looked up, the tested form may be a part): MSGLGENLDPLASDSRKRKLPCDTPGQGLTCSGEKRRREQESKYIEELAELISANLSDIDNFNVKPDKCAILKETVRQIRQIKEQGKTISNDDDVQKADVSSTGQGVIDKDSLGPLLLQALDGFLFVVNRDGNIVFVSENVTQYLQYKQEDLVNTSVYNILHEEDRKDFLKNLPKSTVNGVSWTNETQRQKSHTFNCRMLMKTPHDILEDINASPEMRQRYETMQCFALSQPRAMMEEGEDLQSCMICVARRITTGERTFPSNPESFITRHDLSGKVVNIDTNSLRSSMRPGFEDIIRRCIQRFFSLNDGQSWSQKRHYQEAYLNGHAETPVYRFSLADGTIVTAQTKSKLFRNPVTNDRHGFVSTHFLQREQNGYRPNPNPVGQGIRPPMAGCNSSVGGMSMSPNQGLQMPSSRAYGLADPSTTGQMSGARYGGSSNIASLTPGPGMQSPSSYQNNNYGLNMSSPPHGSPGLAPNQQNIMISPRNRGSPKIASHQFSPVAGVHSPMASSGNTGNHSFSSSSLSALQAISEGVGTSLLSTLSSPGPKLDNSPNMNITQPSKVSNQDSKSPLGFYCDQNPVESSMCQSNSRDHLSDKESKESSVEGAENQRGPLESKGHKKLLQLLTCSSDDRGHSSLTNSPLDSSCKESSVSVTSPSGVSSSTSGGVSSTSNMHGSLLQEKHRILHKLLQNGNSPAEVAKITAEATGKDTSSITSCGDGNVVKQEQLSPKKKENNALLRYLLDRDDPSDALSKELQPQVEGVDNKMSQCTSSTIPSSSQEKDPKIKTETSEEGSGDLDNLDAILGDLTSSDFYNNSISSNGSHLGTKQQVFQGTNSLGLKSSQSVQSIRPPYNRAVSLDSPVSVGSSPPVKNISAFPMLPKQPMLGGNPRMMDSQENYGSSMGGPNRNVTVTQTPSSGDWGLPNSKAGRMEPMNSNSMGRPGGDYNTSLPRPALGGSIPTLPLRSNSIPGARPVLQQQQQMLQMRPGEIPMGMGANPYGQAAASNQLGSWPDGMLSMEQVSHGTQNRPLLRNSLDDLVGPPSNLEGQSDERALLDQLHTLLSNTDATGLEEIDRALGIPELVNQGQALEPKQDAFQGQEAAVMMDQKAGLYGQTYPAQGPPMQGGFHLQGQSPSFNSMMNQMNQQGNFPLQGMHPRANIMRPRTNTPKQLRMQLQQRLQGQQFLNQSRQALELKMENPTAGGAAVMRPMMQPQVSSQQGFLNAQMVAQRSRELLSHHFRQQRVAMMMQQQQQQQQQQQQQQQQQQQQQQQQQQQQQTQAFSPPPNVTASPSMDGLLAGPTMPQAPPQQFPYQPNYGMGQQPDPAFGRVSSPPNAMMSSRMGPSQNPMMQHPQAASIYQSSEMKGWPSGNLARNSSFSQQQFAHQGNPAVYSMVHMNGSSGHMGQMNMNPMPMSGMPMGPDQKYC

[2] = test system: transactivating tegument protein VP16 (Human herpesvirus 1), Gal4-VP16 luciferase reporter; test: repression of VP16-driven luciferase reporter – cell-based, luminescence, high throughput, counter-screen for SRC3 inhibitor project (AID 588794); settings: mammalian cells, at 3.6 µM, stronger effect = higher value
[3] = target: Nuclear receptor coactivator 1 (Homo sapiens) (UniProt Q15788); test: NCOA1 GAL4-fusion reporter inhibition – cell-based, luminescence, quadruplicate, confirmation (AID 588820;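 active = mean inhibition above 46.68%, the untreated control wells mean plus 3 SD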;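 also: 0% = DMSO wells and 100% = gossypol 36 µM treated wells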); settings: HEK293 GAL4-SRC1 luciferase reporter, at 3.6 µM, stronger effect = higher value
Sequence of Nuclear receptor coactivator 1 (Homo sapiens) (Q15788 whole entry, looked up, the tested form may be a part): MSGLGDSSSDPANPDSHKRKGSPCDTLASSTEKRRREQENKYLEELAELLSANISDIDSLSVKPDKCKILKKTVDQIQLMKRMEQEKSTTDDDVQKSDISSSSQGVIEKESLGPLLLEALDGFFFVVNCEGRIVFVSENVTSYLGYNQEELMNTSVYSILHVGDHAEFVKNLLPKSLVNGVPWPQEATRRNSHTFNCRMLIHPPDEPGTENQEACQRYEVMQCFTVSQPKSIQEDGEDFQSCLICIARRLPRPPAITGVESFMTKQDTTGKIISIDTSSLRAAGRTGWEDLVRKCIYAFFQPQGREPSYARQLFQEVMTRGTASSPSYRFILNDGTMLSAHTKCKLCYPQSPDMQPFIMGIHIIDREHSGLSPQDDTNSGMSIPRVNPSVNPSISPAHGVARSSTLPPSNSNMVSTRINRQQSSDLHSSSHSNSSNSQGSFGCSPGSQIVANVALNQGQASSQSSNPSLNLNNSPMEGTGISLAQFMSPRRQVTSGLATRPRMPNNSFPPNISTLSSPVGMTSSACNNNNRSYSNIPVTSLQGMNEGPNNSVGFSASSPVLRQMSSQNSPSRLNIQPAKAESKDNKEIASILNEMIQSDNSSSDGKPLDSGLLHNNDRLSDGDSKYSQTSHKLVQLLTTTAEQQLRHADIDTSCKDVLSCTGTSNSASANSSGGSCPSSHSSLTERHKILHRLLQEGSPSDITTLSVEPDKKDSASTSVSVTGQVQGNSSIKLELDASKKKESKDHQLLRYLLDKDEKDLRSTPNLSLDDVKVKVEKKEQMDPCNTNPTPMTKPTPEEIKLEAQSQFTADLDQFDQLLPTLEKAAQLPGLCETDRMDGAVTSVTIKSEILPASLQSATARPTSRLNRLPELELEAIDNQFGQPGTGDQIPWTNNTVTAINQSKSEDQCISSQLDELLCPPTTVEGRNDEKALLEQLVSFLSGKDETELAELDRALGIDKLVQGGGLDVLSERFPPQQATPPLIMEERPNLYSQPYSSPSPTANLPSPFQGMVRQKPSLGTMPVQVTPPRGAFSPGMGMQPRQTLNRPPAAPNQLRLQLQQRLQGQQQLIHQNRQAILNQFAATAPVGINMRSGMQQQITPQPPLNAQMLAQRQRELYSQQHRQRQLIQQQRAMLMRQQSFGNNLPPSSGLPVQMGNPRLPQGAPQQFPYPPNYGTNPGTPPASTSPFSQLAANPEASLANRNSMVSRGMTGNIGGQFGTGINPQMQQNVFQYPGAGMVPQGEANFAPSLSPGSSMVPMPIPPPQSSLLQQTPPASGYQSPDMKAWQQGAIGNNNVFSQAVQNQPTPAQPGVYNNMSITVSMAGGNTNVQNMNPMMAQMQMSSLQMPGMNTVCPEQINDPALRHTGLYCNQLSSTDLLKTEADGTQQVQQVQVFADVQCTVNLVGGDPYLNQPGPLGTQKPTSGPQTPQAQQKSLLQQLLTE

[4] = repression of VP16-driven luciferase reporter – cell-based, luminescence, high throughput, counter-screen for SRC1 inhibitor project (AID 588824; in the data active = inhibition above about 25%); settings: cell-based VP16 transactivation luciferase luminescence; at 3.6 µM; stronger effect = higher value
[5] = test system: transactivating tegument protein VP16 (Human herpesvirus 1); test: compounds suppressing VP16-driven luciferase signal – cell-based, luminescence, single concentration, counter-screen for SRC2 inhibitor project (AID 652007; in the data active = inhibition above about 36%); settings: cell-based VP16 transactivation luciferase reporter, at 8.9 µM, stronger effect = higher value
[6] = target: Nuclear receptor coactivator 2 (Homo sapiens) (UniProt Q15596); test: inhibition of GAL4-SRC2 driven luciferase expression – cell-based, luminescence, HEK293, triplicate, confirmation (AID 652008;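 active = mean inhibition above 46.5%, the solvent-only control mean plus 3 SD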;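 also: 0% = DMSO-treated cells and 100% = Gossypol at 36 µM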); settings: HEK293 GAL4-SRC2 luciferase reporter, at 8.9 µM, stronger effect = higher value
Sequence of Nuclear receptor coactivator 2 (Homo sapiens) (Q15596 whole entry, looked up, the tested form may be a part): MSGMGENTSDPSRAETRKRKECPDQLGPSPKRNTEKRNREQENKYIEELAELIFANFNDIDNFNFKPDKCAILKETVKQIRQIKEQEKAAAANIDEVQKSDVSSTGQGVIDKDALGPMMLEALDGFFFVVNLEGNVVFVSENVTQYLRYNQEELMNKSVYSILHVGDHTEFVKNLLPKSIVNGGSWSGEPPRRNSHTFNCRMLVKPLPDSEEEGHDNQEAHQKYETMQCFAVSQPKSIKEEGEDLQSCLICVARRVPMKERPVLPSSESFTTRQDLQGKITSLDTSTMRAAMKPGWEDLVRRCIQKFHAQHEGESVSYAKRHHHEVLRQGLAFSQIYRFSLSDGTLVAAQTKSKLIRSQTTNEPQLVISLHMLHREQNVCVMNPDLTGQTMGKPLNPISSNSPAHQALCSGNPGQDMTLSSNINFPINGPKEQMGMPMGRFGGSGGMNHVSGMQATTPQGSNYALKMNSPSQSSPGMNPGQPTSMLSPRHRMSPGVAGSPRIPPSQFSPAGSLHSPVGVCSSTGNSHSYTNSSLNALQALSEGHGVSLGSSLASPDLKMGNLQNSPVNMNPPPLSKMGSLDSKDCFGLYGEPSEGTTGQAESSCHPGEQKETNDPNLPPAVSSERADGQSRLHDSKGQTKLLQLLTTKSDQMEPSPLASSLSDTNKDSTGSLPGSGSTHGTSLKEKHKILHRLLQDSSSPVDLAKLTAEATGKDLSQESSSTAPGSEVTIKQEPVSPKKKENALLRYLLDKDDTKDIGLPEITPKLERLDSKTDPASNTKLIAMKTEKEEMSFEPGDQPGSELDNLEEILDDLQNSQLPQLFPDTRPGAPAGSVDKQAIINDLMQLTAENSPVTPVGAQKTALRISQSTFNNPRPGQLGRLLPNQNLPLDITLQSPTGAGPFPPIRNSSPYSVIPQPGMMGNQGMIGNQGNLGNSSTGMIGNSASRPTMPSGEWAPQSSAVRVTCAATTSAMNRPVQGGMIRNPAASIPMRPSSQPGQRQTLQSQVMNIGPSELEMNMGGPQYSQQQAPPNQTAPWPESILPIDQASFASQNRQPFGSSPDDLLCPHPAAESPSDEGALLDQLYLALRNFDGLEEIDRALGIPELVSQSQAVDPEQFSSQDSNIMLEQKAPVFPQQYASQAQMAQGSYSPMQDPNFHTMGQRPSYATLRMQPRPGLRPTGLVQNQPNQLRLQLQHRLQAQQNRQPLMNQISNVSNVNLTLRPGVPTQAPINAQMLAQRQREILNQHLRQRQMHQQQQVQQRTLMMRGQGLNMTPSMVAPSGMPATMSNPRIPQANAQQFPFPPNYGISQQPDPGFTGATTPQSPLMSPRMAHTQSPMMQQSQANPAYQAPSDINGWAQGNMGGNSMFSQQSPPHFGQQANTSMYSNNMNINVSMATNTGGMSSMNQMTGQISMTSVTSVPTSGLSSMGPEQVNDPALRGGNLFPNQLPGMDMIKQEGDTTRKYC

Compound	inhibition [1]	inhibition [2]	inhibition [3]	inhibition [4]	inhibition [5]	inhibition [6]
Cc1nnc(SCC(=O)N2CCC(c3noc4ccc(F)cc34)CC2)s1	85.1% (active)	48.4% (active)	69.4% (active)	45.1% (active)	6.59%	44.8%
COc1ccccc1-c1cc2nc(-c3ccccc3)cc(N3CCN(C(=O)c4ccco4)CC3)n2n1	30.4%	48.6% (active)	17.6%	25.1%	62.7% (active)	60.3% (active)
CCCN1C=CC(=C2C(=O)c3ccccc3C2=O)C=C1	65.4% (active)	51.3% (active)	-14.4%	38% (active)	80.3% (active)	91.3% (active)
CC(=C/c1ccccc1)/C=N/n1c(-c2ccncc2)n[nH]c1=S	71.2% (active)	45.2% (active)	66.1% (active)	51.6% (active)	6.14%	45%
CC(=O)c1ccc(-n2c(C)c(C(C)=O)c3cc(O)ccc32)cc1	63% (active)	45.6% (active)	45.9%	46.7% (active)	2.74%	54.7% (active)
Cn1nnnc1Sc1ncnc2scc(-c3cccc(Br)c3)c12	31.4%	43.7% (active)	43.3%	47.5% (active)	9.2%	55.7% (active)
CC1CCN(C2=NC(=O)/C(=C/c3ccccc3F)S2)CC1	38.5%	-5.24%	-2.11%	-40.4%	-74.3%	15.4%
c1cc(-c2nnc3sc(C4CCCCC4)nn23)ccn1	62.6% (active)	37.2% (active)	58.2% (active)	51% (active)	0.17%	35.7%
Cc1cc(NC(c2ccc(Cl)cc2)c2ccc3cccnc3c2O)no1 (stereo not given)	54% (active)	42% (active)	28.2%	58.8% (active)	-9.15%	17.6%
CN(C)C(=O)c1cccc(-c2cnc3sc(NCc4ccc5c(c4)OCO5)nn23)c1	53.2% (active)	35.7% (active)	51.8% (active)	33.7% (active)	8.86%	62.2% (active)
COC(=O)c1cccc2c1-c1ccccc1/C2=N/O	50.9% (active)	24.4%	34.5%	25.2%	21.1%	42.4%
CCCCN1C=CC(=C2C(=O)c3ccccc3C2=O)C=C1	41.5%	23.1%	-41.3%	14.1%	51% (active)	73.1% (active)
COc1cccc(Nc2ncnc3ccc(Br)cc23)c1	43.5% (active)	31% (active)	51% (active)	30.9% (active)	-7.29%	34.5%
Cc1ccc(-c2csc(=Nc3cccnc3)n2CCCn2ccnc2)cc1C	71% (active)	51.5% (active)	66.7% (active)	45.6% (active)	-0.44%	56.8% (active)
Cc1cc(C(=O)CN2C(=O)c3ccccc3S2(=O)=O)c(C)n1C(C)C	31.4%	24.3%	-24.8%	12.9%	29.6%	59.6% (active)
Cn1nc(C(F)(F)F)c(C#N)c1N1CCN(c2ccccc2)CC1	56.3% (active)	31.5% (active)	35.6%	19.3%	4.83%	27.6%
CCOc1ccc(/C=C2\SC(=S)N(CCC(=O)O)C2=O)cc1	29%	-33.1%	39.5%	-38.8%	-7.9%	84.6% (active)
Cc1ccc(OCC(=O)c2cc(C)n(Cc3cccs3)c2C)c([N+](=O)[O-])n1	21%	8.55%	24%	14.2%	10.7%	52.2% (active)
Cc1[nH]nc2ncc(C(=O)c3ccccc3O)cc12	73.3% (active)	43.9% (active)	68.7% (active)	48.9% (active)	-2.08%	50.4% (active)
COc1ccc(/C=C2/SC(=S)N(CCC(=O)O)C2=O)cc1	34.8%	4.06%	23%	0.23%	-21.3%	85.1% (active)
